Reference: ChEMBL document CHEMBL3988442, “University of Dundee, Small-Polar-MMV Screening Library” (2021)
For some of these results: Potency and affinity values are given separately.

What was measured:
Set-up in all cases: scale not given: direction of the effect not stated beside the values
[1] = target: Protein translocase subunit SecA (Escherichia coli (strain K12)) (UniProt P10408); experiment: Assay to Identify E. coli SecA ATPase Inhibitors; format: functional; conditions: 30 µM
[2] = target: T1, Ubiquitin-activating enzyme e1, putative (Leishmania donovani (strain BPK282A1)) (UniProt E9BSI1); experiment: Leishmania donovani Ubiquitin Activating Enzyme (LdE1); format: functional; conditions: 30 µM
T1 sequence (whole entry): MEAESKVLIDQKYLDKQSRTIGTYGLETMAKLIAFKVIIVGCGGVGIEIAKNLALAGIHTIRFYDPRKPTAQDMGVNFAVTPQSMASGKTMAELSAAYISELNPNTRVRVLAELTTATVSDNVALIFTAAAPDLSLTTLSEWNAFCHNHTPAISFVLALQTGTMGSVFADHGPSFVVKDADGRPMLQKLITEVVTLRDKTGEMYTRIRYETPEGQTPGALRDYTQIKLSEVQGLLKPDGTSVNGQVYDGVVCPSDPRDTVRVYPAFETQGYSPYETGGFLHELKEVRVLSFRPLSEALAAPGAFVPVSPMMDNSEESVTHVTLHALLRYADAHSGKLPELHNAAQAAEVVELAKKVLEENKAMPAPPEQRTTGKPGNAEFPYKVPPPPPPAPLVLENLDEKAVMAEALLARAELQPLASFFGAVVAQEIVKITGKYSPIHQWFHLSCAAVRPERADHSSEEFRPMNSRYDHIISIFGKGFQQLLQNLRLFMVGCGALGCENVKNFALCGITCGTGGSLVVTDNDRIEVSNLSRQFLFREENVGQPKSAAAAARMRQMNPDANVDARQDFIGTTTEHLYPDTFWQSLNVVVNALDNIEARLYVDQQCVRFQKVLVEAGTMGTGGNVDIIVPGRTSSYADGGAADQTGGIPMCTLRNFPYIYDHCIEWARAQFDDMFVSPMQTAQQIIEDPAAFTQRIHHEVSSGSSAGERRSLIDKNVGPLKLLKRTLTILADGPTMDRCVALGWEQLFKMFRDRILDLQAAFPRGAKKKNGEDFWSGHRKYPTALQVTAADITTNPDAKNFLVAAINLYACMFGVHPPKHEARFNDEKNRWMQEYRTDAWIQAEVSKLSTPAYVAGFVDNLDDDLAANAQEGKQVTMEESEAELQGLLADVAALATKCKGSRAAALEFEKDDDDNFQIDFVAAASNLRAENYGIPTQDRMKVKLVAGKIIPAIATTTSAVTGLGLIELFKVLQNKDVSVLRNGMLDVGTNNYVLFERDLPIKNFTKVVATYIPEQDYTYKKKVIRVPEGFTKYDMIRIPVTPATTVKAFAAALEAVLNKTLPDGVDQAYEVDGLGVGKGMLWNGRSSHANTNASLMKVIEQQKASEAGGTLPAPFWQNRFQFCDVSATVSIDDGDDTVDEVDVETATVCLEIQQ

[3] = target: AMP-activated protein kinase, AMPK (Homo sapiens) (UniProt P54646+O43741+P54619+Q9UGJ0+Q9Y478+Q13131+Q9UGI9); experiment: AMP-dependent Kinase enzyme assay. An in vitro enzyme assay that detects ADP turnover that is directly proportional to AMPK activity. This uses naive AMPK that is activated during the assay with MK-8722; format: functional; conditions: 30 µM
[4] = target: Sialic acid-binding Ig-like lectin 9 (Homo sapiens) (UniProt Q9Y336); experiment: Hs-Siglec9 ALPHAscreen SOP 20170721; conditions: 10 µM
Sialic acid-binding Ig-like lectin 9 (Homo sapiens), sequence (Q9Y336 whole entry): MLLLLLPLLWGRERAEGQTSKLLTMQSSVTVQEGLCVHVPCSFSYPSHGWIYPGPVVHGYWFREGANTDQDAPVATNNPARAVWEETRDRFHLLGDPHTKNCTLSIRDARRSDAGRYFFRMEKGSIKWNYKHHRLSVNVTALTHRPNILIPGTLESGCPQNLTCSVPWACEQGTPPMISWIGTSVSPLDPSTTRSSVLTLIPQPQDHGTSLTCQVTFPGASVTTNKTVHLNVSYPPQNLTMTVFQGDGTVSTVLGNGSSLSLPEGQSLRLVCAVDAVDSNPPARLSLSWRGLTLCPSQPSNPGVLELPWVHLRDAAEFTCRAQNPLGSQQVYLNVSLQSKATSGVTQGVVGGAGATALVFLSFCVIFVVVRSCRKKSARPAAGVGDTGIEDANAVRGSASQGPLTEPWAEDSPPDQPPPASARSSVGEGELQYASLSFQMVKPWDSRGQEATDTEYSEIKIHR

[5] = tested on: Trypanosoma cruzi; experiment: Trypanosoma cruzi phosphomannomutase and mannose-1-phosphate guanylyltransferase assay; format: functional; conditions: 10 µM
[6] = target: T2, Arginase-2, mitochondrial (Homo sapiens) (UniProt P78540); experiment: in vitro enzyme assay to detect the production of urea directly proportional to the activity of Arginase II; format: functional; conditions: 33.3 µM; further: in the data most compounds retested in dose-response had high values
T2 sequence (whole entry): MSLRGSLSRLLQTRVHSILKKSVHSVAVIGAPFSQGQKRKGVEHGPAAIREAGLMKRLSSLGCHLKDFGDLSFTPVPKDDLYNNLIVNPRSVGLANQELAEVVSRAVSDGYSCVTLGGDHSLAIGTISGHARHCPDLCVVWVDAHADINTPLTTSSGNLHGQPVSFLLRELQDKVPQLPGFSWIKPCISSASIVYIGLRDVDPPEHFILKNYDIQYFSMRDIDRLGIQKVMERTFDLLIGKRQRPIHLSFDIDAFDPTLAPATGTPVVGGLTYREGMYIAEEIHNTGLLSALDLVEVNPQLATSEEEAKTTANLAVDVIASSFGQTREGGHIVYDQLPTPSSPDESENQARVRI

[7] = target: T3, Proteasome subunit beta (Trypanosoma cruzi) (UniProt O96673); experiment: Trypanosoma cruzi proteasome chymotrypsin-like activity (TcProtChymo) assay.; further: in the data most compounds retested in dose-response had high values; format: functional; conditions: 9.37 µM
T3 sequence (whole entry): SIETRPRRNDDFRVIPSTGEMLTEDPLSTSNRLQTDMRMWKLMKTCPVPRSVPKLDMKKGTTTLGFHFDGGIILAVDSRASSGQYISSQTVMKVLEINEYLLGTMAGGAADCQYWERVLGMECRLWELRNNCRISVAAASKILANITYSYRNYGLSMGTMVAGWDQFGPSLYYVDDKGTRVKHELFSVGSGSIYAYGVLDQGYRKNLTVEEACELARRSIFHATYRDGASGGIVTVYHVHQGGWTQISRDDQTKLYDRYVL

[8] = organism: Homo sapiens; experiment: To identify inhibition of the IFN signalling (Jak-Stat) pathway via expression of an eGFP reporter gene under the control of an IFN-stimulated response element (ISRE) containing MxA promoter.; format: functional; conditions: 30 µM
[9] = target: T4, Tyrosyl-tRNA synthetase, putative (Trypanosoma cruzi (strain CL Brener)) (UniProt Q4DSP6); experiment: Trypanosoma cruzi tyrosyl tRNA synthetase (TcYRS) _High Tyrosine SOP; format: functional; conditions: 30 µM; further: in the data most compounds retested in dose-response had high values
T4 sequence (whole entry): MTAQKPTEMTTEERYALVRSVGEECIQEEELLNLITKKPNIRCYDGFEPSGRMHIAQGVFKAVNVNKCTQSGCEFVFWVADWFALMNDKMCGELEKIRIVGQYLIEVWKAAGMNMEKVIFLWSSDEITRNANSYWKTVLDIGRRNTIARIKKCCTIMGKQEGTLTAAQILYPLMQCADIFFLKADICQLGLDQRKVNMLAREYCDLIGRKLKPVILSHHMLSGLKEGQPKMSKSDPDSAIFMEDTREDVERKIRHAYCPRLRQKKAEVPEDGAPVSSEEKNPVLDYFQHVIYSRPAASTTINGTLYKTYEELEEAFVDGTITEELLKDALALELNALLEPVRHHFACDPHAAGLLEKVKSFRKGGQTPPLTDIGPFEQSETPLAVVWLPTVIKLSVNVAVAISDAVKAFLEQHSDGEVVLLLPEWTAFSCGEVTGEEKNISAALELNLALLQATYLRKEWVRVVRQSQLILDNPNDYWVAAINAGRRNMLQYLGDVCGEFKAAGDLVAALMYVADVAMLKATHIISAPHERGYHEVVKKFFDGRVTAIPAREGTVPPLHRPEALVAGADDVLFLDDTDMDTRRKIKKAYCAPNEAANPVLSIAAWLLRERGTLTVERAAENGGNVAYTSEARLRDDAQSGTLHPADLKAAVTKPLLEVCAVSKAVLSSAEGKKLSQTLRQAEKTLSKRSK

[10] = target: T4, Tyrosyl-tRNA synthetase, putative (Trypanosoma cruzi (strain CL Brener)); experiment: Trypanosoma cruzi tyrosyl tRNA synthetase (TcYRS) SOP; format: functional; conditions: 30 µM
[11] = target: Chromo domain-containing protein 1 (Saccharomyces cerevisiae (strain ATCC 204508 / S288c) (Baker's yeast)) (UniProt P32657); experiment: ScCHD-1 Enzyme Inhibition Assay; format: functional; conditions: 30 µM; further: in the data most compounds retested in dose-response had high values
Chromo domain-containing protein 1 (Saccharomyces cerevisiae (strain ATCC 204508 / S288c) (Baker's yeast)), sequence (P32657 whole entry, the tested form may be a part): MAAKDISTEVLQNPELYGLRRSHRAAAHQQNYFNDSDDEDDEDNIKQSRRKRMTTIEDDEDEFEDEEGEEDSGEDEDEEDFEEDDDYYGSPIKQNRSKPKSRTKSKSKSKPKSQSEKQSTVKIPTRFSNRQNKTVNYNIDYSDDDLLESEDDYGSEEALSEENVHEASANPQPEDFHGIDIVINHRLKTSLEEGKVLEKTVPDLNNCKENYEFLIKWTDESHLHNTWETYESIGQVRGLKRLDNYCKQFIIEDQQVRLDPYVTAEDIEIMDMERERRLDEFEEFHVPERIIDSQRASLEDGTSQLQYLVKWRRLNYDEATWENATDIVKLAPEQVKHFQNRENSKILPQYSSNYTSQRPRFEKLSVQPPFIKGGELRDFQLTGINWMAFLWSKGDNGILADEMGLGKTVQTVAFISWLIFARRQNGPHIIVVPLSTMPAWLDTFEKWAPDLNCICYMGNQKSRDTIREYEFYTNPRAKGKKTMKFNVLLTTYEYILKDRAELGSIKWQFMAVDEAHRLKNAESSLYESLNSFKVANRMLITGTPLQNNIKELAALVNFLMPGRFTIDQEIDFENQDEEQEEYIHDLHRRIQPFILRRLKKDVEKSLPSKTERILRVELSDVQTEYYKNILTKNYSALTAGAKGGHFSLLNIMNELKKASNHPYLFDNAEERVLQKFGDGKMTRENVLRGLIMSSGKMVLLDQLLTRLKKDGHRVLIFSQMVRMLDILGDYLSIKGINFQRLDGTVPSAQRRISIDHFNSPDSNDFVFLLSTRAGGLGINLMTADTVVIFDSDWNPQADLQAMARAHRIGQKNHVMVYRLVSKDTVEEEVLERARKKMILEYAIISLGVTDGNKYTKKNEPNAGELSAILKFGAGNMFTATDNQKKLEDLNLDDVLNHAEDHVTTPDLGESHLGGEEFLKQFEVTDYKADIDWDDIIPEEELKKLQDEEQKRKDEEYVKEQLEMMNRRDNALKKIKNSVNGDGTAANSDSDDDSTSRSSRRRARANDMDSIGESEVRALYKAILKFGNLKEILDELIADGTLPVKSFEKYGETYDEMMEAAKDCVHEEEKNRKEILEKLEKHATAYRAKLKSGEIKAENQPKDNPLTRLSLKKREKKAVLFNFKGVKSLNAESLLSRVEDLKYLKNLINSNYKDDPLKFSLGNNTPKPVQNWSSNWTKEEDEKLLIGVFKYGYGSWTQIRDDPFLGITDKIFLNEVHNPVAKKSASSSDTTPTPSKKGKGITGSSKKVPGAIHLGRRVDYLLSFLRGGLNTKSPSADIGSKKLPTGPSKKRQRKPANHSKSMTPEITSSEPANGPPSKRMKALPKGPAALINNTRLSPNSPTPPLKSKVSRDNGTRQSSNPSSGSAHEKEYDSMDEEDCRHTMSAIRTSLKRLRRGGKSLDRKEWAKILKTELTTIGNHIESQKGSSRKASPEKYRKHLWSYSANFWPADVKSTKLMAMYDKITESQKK

Protein translocase subunit SecA (Escherichia coli (strain K12)), sequence (P10408 whole entry): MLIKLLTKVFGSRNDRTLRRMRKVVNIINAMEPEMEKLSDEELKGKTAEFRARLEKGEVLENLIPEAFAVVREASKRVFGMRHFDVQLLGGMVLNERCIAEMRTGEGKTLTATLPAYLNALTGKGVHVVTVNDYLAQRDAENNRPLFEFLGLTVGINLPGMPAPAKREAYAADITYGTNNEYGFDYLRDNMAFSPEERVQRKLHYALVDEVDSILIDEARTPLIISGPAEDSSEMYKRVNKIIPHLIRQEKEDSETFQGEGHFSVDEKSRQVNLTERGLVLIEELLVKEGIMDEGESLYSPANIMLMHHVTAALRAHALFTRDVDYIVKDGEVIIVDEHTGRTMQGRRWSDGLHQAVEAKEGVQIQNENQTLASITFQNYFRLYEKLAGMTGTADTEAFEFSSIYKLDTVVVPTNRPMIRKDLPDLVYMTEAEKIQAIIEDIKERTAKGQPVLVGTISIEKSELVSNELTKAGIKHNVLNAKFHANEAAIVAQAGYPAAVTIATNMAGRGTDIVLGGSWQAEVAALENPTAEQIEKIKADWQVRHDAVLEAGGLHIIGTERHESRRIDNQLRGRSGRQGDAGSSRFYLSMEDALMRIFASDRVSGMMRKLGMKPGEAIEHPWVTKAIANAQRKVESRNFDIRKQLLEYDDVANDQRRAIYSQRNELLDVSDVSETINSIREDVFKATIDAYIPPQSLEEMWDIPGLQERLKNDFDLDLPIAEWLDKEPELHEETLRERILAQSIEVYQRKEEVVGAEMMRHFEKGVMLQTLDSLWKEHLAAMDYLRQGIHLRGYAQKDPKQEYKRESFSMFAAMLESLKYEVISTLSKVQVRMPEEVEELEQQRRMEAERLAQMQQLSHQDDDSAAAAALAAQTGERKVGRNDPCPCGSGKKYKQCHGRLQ

Compound | Percent Effect [1] [%] | Percent Effect [2] [%] | Percent Effect [3] [%] | Percent Effect [4] [%] | Percent Effect [5] [%] | Percent Effect [6] [%] | Percent Effect [7] [%] | Percent Effect [8] [%] | Percent Effect [9] [%] | Percent Effect [10] [%] | Percent Effect [11] [%]
Cc1ccc2oc(CNC(C)c3nnc4n3CCCC4)cc2c1 (stereo not given) | -2.09 | -10.8 | -8.92 | -1.29 | 0.781 | -2.5 | 10.6 | 17.8 | 11.9 | 15.8 | 1.91
Cc1nc(-c2ccc(Cl)s2)sc1C(=O)NCCS(N)(=O)=O | -5.36 | 10.8 | 20 | 14.1 | -1.95 | 2.4 | 9.34 | 6.3 | 5.94 | 13.4 | 0.478
CN(C)CCOCC1CN(CC2CCOCC2)Cc2nnn(C)c21 (stereo not given) | -5.87 | 10.8 | 1.42 | -2.51 | -5.96 | 1.24 | 8.67 | 17 | 5.38 | 11.1 | -4.9
CC(C)CN1CCN(C(=O)Nc2cc(C(F)(F)F)c[nH]c2=O)CC1 | -3.29 | 2.6 | 6.98 | 4.09 | -2.06 | 2.13 | 3.55 | 20.1 | 5.83 | 12.2 | -7.11
C[C@@H]1C[C@@H]2CCN(C(=O)c3cnccn3)C[C@H]2O1 | -2.4 | -2.7 | 5.23 | -2.15 | -1.95 | 0.417 | -0.592 | 3.34 | 1.98 | -3.66 | -0.0529
CS(=O)(=O)N[C@@H]1CCO[C@]2(CCN(C(=O)c3cnccn3)C2)C1 | -3.71 | 10.8 | 1.74 | -2.86 | 1.07 | 0.955 | 22.7 | 5.57 | 7.57 | 17.9 | 2.48
CN1[C@H](Cn2cncn2)C[C@@H]2CN(Cc3cccc(C#N)c3)CC[C@@H]21 | -1.53 | 13.5 | -0.719 | -6.04 | 0 | -2.5 | 15 | -2.04 | 9.9 | 13.4 | 2.31
COc1cccc(CN2CCC(c3cc(O)nc(C)n3)C2)c1 (stereo not given) | -3.18 | 12.2 | 6.93 | 3.66 | 2.37 | -3.02 | 11.7 | 29.9 | 6.45 | 14.3 | -5.62
COCC1CN(Cc2ccc(C)o2)Cc2ncn(CC3CC3)c21 (stereo not given) | 0.368 | 5.2 | -2.46 | 5.95 | 6.79 | -6.9 | 3.99 | -10.6 | 1.07 | 1.24 | -7.38
COCCNC(=O)[C@H]1CN(Cc2scnc2C)C[C@H]2OCC[C@@H]12 | -3.71 | 5.48 | 0.0499 | 5.36 | 3.77 | 1.2 | 1.11 | 4.51 | 5.21 | 16.1 | 1.51
Cc1cccc(-c2nc(CN3CCCCC3Cn3cncn3)no2)c1 (stereo not given) | -1.65 | -5.26 | 5.98 | 4.13 | 3.19 | 3.45 | 2.34 | -0.995 | 7.35 | 0 | 6.07
O=C(c1csc(Br)c1)N1CCCC(n2ccnc2)C1 (stereo not given) | -3.43 | 11.4 | -1.54 | -8.98 | 2.56 | -5.38 | 2.74 | -8.54 | 2.08 | 12.7 | 54.1
O=C(NCCc1c[nH]cn1)c1ccc2c(c1)C(=O)N(C1CC1)C2=O | -0.201 | 1.33 | 5.05 | 2.3 | -8.64 | 0.176 | 11.7 | -8.34 | 6.35 | 7.69 | -4.66
Cn1cccc1CNC(=O)CCCc1nnc2ccccn12 | -4.97 | 6.67 | -2.6 | 1.09 | 3.14 | -8.28 | 12.4 | -1.85 | 3.17 | 2.56 | -6.43
N#Cc1ncn(CCC(=O)Nc2c(Cl)cccc2Cl)n1 | -1.01 | 2.74 | -1.08 | 6.16 | 1.59 | -24.8 | 19.6 | -3.99 | 11.5 | 21 | -3.19
CC(=O)N1CCOCC2(CN(Cc3ccc(C)o3)CCO2)C1 (stereo not given) | -8.61 | 2.67 | 0.553 | -4.1 | 0.591 | 0.699 | 1.67 | 17.8 | 3.19 | 1.28 | -4.82
CC(C)n1c(=O)nc2n1C(=O)N(c1ccccc1)C2 | -3.47 | 18.4 | -0.93 | -3.33 | 0.682 | -4.73 | 14.7 | -2.62 | 6.38 | 18.2 | -9.74
Cc1ccccc1[C@@H]1CN(C(=O)c2ccc3[nH]nnc3c2)C[C@H]1C(=O)O | -4.25 | -11 | 4.06 | 1.72 | -5.75 | 0.399 | 8.65 | 2.78 | 3.12 | 3.7 | 2.93
Cc1nnc(N2CCC(CS(N)(=O)=O)CC2)c(C#N)c1C | -5.18 | 2.6 | -17.4 | -9.8 | 0.49 | -1.9 | 16.1 | 7.88 | 3.81 | 9.41 | -16.6
N#Cc1ccc(C(=O)N2CC[C@H]3[C@@H]2CCC(=O)N3c2ccccc2)cc1 | 1.09 | 0 | 6.69 | -7.59 | -7.68 | 4.89 | 6.08 | 0.115 | 4.25 | 11.5 | -4.7
